Some test systems named below: T-47D breast; BT-549 breast; MDA-MB-435 melanoma; SW-620 colon; MCF7 breast; HCT-116 colon; HCC-2998 colon; KM12 colon.
What all share (test): NCI-60 one-dose screen, 48 h (100 = growth as untreated, 0 = no growth, -100 = all killed)
Details in all cases: 10 µM unless noted

Each structure is given as a SMILES string. This is part of a sample that, as a whole, favours compounds with a hit. Of some 83,000 tested, about 20% had one in any assay.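 Note: values are percent growth. 100 is the growth of untreated cells, values between 100 and 0 indicate rising inhibition; between -100 and 0 indicates cell death.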 A number with no mark means an inactive call. Calls of active or inactive are those of the source. Rule for the calls: active = growth percent below 10; inactive = the rest.

This passage reports growth results from PubChem BioAssay (NCI).

Turning to `O=C1NC(=C(Cl)Cl)/C(=N/S(=O)(=O)N2CCC(C3(C(F)(F)F)N=N3)CC2)N1`, the growth was 47.5% in the experiment with T-47D breast; 99.4% in the experiment with BT-549 breast; 70.7% in the experiment on MDA-MB-435 melanoma; -36.4% (active) in the experiment on SW-620 colon; 74.6% in the experiment with MCF7 breast; 95.4% in the experiment on HCT-116 colon. Also, the growth with HCC-2998 colon was 60.5%; with KM12 colon it was 93.7%.

Consider `COc1ccc2[nH]c(C(=O)OCc3ccc4c(Cl)cc(Cl)c(O)c4n3)cc2c1`, for which the growth in the experiment on T-47D breast was -65.9% (active); in the experiment on BT-549 breast it was -88.3% (active); in the experiment with MDA-MB-435 melanoma, -85% (active); with SW-620 colon, -68.2% (active); in the experiment on MCF7 breast it was -21.3% (active); in the experiment on HCT-116 colon, -92.3% (active). Besides, the values for the growth in the experiment with HCC-2998 colon and in the experiment with KM12 colon were -39.7% (active) and -31% (active), respectively.

In the case of `CC(C)c1ccc2occ(C=C3C(=O)NC(=O)NC3=O)c(=O)c2c1`, the growth was 83.5% in the experiment on T-47D breast; 92.4% in the experiment with BT-549 breast; 105% with MDA-MB-435 melanoma; 91.6% with SW-620 colon; 80.8% in the experiment on MCF7 breast; 76.5% with HCT-116 colon. Moreover, the growth with HCC-2998 colon is 93.7%; in the experiment on KM12 colon, 117%.

For the molecule `CCCCCCCCC(C)OC(=O)c1nn(C(C)=O)c2ccccc12` (configuration not stated), the growth in the experiment on T-47D breast is 88.6%; in the experiment with BT-549 breast, 95.4%; in the experiment with MDA-MB-435 melanoma, 101%; with SW-620 colon it was 103%; in the experiment with MCF7 breast, 90.1%; in the experiment with HCT-116 colon, 97%. The growth in the experiment on HCC-2998 colon is 98%; in the experiment on KM12 colon, 103%.

With `Cn1ncc2c(Sc3ccc(Cl)cc3)ncnc21`, the growth in the experiment with T-47D breast was 76.1%; in the experiment with BT-549 breast it was 62.1%; in the experiment with MDA-MB-435 melanoma it was 92.3%; in the experiment with SW-620 colon it was 100%; with MCF7 breast, 87.4%; with HCT-116 colon, 103%. Further, the growth with HCC-2998 colon is 85.7%; in the experiment on KM12 colon, 95.6%.

With `CCN(CC)CCCNc1nccc2ccc(Cl)cc12`, the growth is 106% in the experiment on T-47D breast; 92.8% with BT-549 breast; 103% in the experiment on MDA-MB-435 melanoma; 104% in the experiment on SW-620 colon; 94% in the experiment on MCF7 breast; 84.9% with HCT-116 colon. Besides, the growth in the experiment with HCC-2998 colon is 106%; in the experiment with KM12 colon it was 111%.

As to `Cc1ccc(/C=C2\CN(C(=O)CCN3CCC(=NO)CC3)C/C(=C\c3ccc(C)cc3)C2=O)cc1`, the growth in the experiment with T-47D breast is 16.4%; in the experiment on BT-549 breast, 11.2%; in the experiment on MDA-MB-435 melanoma, -39.8% (active); with SW-620 colon, -34.1% (active); in the experiment on MCF7 breast, -3.62% (active); in the experiment on HCT-116 colon it was -74.5% (active). For the same molecule, the growth was -70.7% (active) in the experiment with HCC-2998 colon and -75.3% (active) in the experiment with KM12 colon.

In the case of `NC1=C(/C(N)=N/O)C(c2ccccc2)c2ccc3ccccc3c2O1` (configuration not stated), the growth in the experiment on T-47D breast is 54.5%; in the experiment with BT-549 breast, 28%; with MDA-MB-435 melanoma it was -56.2% (active); in the experiment on SW-620 colon, 23%; in the experiment with MCF7 breast it was 9.02% (active); with HCT-116 colon it was 6.57% (active). The growth in the experiment on HCC-2998 colon is 11.8%; in the experiment with KM12 colon it was 11.1%.

Consider `CN(C)CCOC(=O)Nc1ccccc1Cl`, for which the growth was 112% with T-47D breast; 99.3% with BT-549 breast; 105% with MDA-MB-435 melanoma; 109% in the experiment with SW-620 colon; 103% with MCF7 breast; 103% in the experiment on HCT-116 colon. Further, the growth in the experiment with HCC-2998 colon is 111%; with KM12 colon, 112%.

On to `COc1cccc(/C=C/C(=O)Nc2cc(OC)c3c(c2)OCO3)c1`, for which the growth with T-47D breast is 94.7%; in the experiment on BT-549 breast, 108%; in the experiment with MDA-MB-435 melanoma it was 78.9%; in the experiment with SW-620 colon it was 107%; with MCF7 breast, 102%; with HCT-116 colon it was 100%. Moreover, the values for the growth with HCC-2998 colon and in the experiment on KM12 colon were 97% and 89.1%, respectively.

For the molecule `CCCCCCCCCCCCCCCCCCNC(=O)[C@H]1CSC(c2cccs2)N1` (some centres not stated), the growth in the experiment with T-47D breast is -65.7% (active); with BT-549 breast, -77.4% (active); with MDA-MB-435 melanoma it was -90.3% (active); in the experiment on SW-620 colon, -65.5% (active); in the experiment with MCF7 breast, -70.6% (active); with HCT-116 colon, -89.6% (active). Moreover, the growth was -82.4% (active) in the experiment with HCC-2998 colon and -70.9% (active) in the experiment with KM12 colon.

On to `C=C1c2nc3ccccc3n2C=C(c2ccc(Cl)cc2)N1Cc1ccccc1`, for which the growth was 66% in the experiment with T-47D breast; 142% with BT-549 breast; 98.1% with MDA-MB-435 melanoma; 86.9% in the experiment on SW-620 colon; 63% in the experiment on MCF7 breast; 63% with HCT-116 colon. The growth is 89.2% in the experiment on HCC-2998 colon and 86.9% with KM12 colon.

For `COc1ccc(OC)c(/C=C2\Oc3cc(OCCCN4CCCC4)ccc3C2=O)c1`, the growth was 92.6% with T-47D breast; 87.9% with BT-549 breast; 91.2% in the experiment on MDA-MB-435 melanoma; 55.9% in the experiment on SW-620 colon; 55.7% with MCF7 breast; 46.1% in the experiment with HCT-116 colon. For the same molecule, the figures for the growth in the experiment on HCC-2998 colon and with KM12 colon were 87.3% and 73.6%, respectively.

`CN(CCCCCl)P(=O)(OCc1ccc([N+](=O)[O-])o1)C(F)(F)C[C@H](NC(=O)CNC(=O)c1ccc(N=[N+]=[N-])cc1)C(=O)NCCc1ccc(O)cc1` (some centres not stated): the growth with T-47D breast is 90.5%; in the experiment on BT-549 breast, 79%; with MDA-MB-435 melanoma, 41.5%; with SW-620 colon, 37.6%; in the experiment on MCF7 breast, 61.6%; in the experiment with HCT-116 colon, 78.4%. Further, the growth with HCC-2998 colon was 98.4%; in the experiment on KM12 colon it was 91.1%.
